Experiment [1] relates to Sodium/Iodide Symporter (NIS), SLC5A5 (gene 6528). Briefly: CPHEA_Stoker_NIS_Inhibition_RAIU: CPHEA's Radioactive Iodide Uptake (RAIU) Assay for Sodium/Iodide Symporter (NIS) Inhibition, Stoker and Laws Labs (AID 2283841). A digest of the protocol: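 Test chemicals, six concentrations from 0.001 to 100uM in 0.5% DMSO, were co-incubated with carrier-free 125I (final 329pM) on hNIS-HEK293T-EPA monolayers in pH 7.4 HEPES-buffered HBSS. Plates stood 2 hours at room temperature, then were washed cold and counted.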

Experiment [2] deals with frog Estrogen Receptor (ER), gene 398734. Kind of experiment: ATG_frER1_XSP2: Attagene TRANS-FACTORIAL Multi-Species (XSP2) HepG2 Assay for frog Estrogen Receptor (ER) (AID 2283821).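 Further: hits raise reporter mRNA above DMSO baseline so potency means agonist or activator.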 A digest of the protocol: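 Steps: transfect HepG2 with multiple reporter transcription units; treat with chemical for 24 h; isolate RNA, reverse-transcribe, PCR-amplify, label with 6-FAM, digest with HpaI; resolve fragments by capillary electrophoresis. Signal is scored against DMSO.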

The nature of experiment [3]: ATG_M_19_XSP2: Attagene TRANS-FACTORIAL Multi-Species (XSP2) HepG2 Assay for M32 Transcription Factor (Internal Marker) (AID 2283822). The method, boiled down: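 Internal background marker in a multi-species nuclear receptor TRANS panel: transfected HepG2 cells exposed 24 h, with 3 nM 6-alpha-fluorotestosterone and 1.5 nM norgestrel present. Readout is RT-PCR of reporter transcripts resolved by capillary electrophoresis, gain-of-signal versus DMSO.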

Experiment [4] concerns zebrafish Estrogen Receptor (ER2b), gene 317733. Kind of experiment: ATG_zfER2b_XSP2: Attagene TRANS-FACTORIAL Multi-Species (XSP2) HepG2 Assay for zebrafish Estrogen Receptor (ER2b) (AID 2283823).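 Further: fitted upward as reporter gain over DMSO so potency reflects activation.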 The method, boiled down:
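Transfect HepG2 with GAL4-UAS reporter constructs; dose chemicals, 24 h; isolate RNA, RT-PCR, FAM-label, HpaI digest; capillary electrophoresis. Gain-of-signal vs DMSO.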

Experiment [5] in a line: ATG_M_32_XSP2: Attagene TRANS-FACTORIAL Multi-Species (XSP2) HepG2 Assay for M19 Transcription Factor (Internal Marker) (AID 2283826). A digest of the protocol: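 Read-out: fluorescent reporter mRNA fragments resolved by capillary electrophoresis after RT-PCR, gain-of-signal versus DMSO baseline. Cells were human HepG2 carrying transfected multi-reporter units, exposed 24 h. Medium contained 3 nM 6-alpha-fluorotestosterone plus 1.5 nM norgestrel.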

The target in experiment [6] is Estrogen receptor (Homo sapiens) (UniProt P03372). Kind of experiment: ATG_hERa_XSP2: Attagene TRANS-FACTORIAL Multi-Species (XSP2) HepG2 Assay for human Estrogen Receptor (ERa) (AID 2283827). A digest of the protocol: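 HepG2 cells transiently transfected with multiplexed GAL4-UAS reporters driven by chimeric receptor-Gal4 proteins, dosed 24 h with 3 nM 6-alpha-fluorotestosterone and 1.5 nM norgestrel present. Reporter mRNA by RT-PCR and capillary electrophoresis; gain-of-signal fit versus DMSO.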

The subject of experiment [7] is frog Estrogen Receptor (ER2), gene 100174814. Briefly: ATG_frER2_XSP2: Attagene TRANS-FACTORIAL Multi-Species (XSP2) HepG2 Assay for frog Estrogen Receptor (ER2) (AID 2283828). A digest of the protocol:
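Multiplexed transactivation in HepG2: frog estrogen receptor fused to Gal4 drives a UAS reporter. Signal is reporter mRNA after 24 h treatment.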

Experiment [8] concerns the target Peroxisome proliferator-activated receptor gamma (Homo sapiens) (UniProt P37231). Kind of experiment: ATG_hPPARg_XSP2: Attagene TRANS-FACTORIAL Multi-Species (XSP2) HepG2 Assay for human Peroxisome Proliferator-activated Receptor gamma (PPARg) (AID 2283829).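 Further: actives raise reporter mRNA above DMSO so AC50 reflects PPARg activation.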 The method, boiled down:
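Transient MRTU transfection, HepG2; TRANS format (exogenous NR-Gal4 chimeras). 24 h chemical exposure with 3 nM 6-alpha-fluorotestosterone and 1.5 nM norgestrel present. Readout: reporter mRNA via RT-PCR/CE fluorescence, up-direction vs DMSO.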

Experiment [9] addresses mouse Peroxisome Proliferator-activated Receptor gamma (PPARg), Pparg (gene 19016) (UniProt P37238). Kind of experiment: ATG_mPPARg_XSP2: Attagene TRANS-FACTORIAL Multi-Species (XSP2) HepG2 Assay for mouse Peroxisome Proliferator-activated Receptor gamma (PPARg) (AID 2283830).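 Further: hits are gains in reporter mRNA above DMSO so AC50 marks activation.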 The method, boiled down:
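HepG2 cells transiently transfected with GAL4-UAS reporter units for chimeric NR-Gal4 proteins including mouse PPARg, exposed 24 h; medium contained 3 nM 6-alpha-fluorotestosterone and 1.5 nM norgestrel. Reporter mRNA quantified by RT-PCR, HpaI digestion and capillary electrophoresis, vs DMSO.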

Experiment [10] concerns the target Nuclear receptor subfamily 1 group I member 2 (Mus musculus) (UniProt O54915). Kind of experiment: ATG_mPXR_XSP2: Attagene TRANS-FACTORIAL Multi-Species (XSP1) HepG2 Assay for mouse Pregnane X Receptor (PXR) (AID 2283831). The method, boiled down: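 Transient HepG2 transfection, multiplexed GAL4-UAS reporters, NR-GAL4 chimeras. 24 h compound exposure. Readout: reporter mRNA, RT-PCR, fluorescent capillary electrophoresis; positive direction vs DMSO baseline.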

Experiment [11] deals with zebrafish Thyroid Hormone Receptor alpha (TRa), thraa (gene 30670) (UniProt Q98867). Kind of experiment: ATG_zfTRa_XSP2: Attagene TRANS-FACTORIAL Multi-Species (XSP1) HepG2 Assay for zebrafish Thyroid Hormone Receptor alpha (TRa) (AID 2283832).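 Further: actives raise zebrafish TRa-Gal4 reporter transcript above DMSO baseline.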 The method, boiled down:
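Transient transfection of human HepG2 with GAL4-UAS reporter units, then 24 h chemical treatment. RNA isolated, reverse-transcribed, PCR-amplified, FAM-labelled, HpaI-digested and run on capillary electrophoresis. Gain-of-signal relative to DMSO.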

In experiment [12] the test system is zebrafish Peroxisome Proliferator-activated Receptor gamma (PPARg), gene 557037. Briefly: ATG_zfPPARg_XSP2: Attagene TRANS-FACTORIAL Multi-Species (XSP2) HepG2 Assay for zebrafish Peroxisome Proliferator-activated Receptor gamma (PPARg) (AID 2283833).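 Further: reporter mRNA from a zebrafish PPARg GAL4 chimera measured by RT-PCR and capillary electrophoresis; actives increase reporter signal over DMSO so AC50 reflects activation.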 A digest of the protocol: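 Transfect HepG2 with multiplexed GAL4-UAS reporter constructs; dose chemical 24 h; isolate RNA, reverse-transcribe, PCR-amplify, label and digest reporter products; resolve by capillary electrophoresis. Activity taken as increase over DMSO.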

The test system of experiment [13] is turtle Thyroid Hormone Receptor, alpha (TRa), gene 101949057. Kind of experiment: ATG_trTRa_XSP2: Attagene TRANS-FACTORIAL Multi-Species (XSP1) HepG2 Assay for turtle Thyroid Hormone Receptor, alpha (TRa) (AID 2283834).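 Further: hits raise reporter mRNA over the DMSO baseline so AC50 marks activators.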 A digest of the protocol: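 Readout: reporter mRNA induction, fluorescence after RT-PCR, HpaI digestion and capillary electrophoresis. Transiently transfected HepG2, exogenous NR-Gal4 chimera driving GAL4-UAS reporter, 24 h compound exposure. Activity fitted upward relative to DMSO baseline.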

The target in experiment [14] is zebrafish Thyroid Hormone Receptor beta (TRb), thrb (gene 30607) (UniProt Q9PVE4). Kind of experiment: ATG_zfTRb_XSP2: Attagene TRANS-FACTORIAL Multi-Species (XSP1) HepG2 Assay for zebrafish Thyroid Hormone Receptor beta (TRb) (AID 2283836).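 On AC50: potency for induction of reporter signal above DMSO so agonist direction.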 The method, boiled down: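 Human liver HepG2, transient MRTU transfection (NR-Gal4 chimeras, GAL4-UAS reporters); 24 h compound exposure; total RNA → oligo(dT) RT → PCR → 6-FAM label → HpaI cut → CE fluorescence. DMSO = negative control/baseline.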

The nature of experiment [15]: ATG_XTT_Cytotoxicity_XSP2: Cytotoxicity Assessment in the Attagene TRANS-FACTORIAL Multi-Species (XSP2) HepG2 Assay (AID 2283837). The method, boiled down: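 HepG2 cells, transiently transfected with multiple reporter constructs, exposed to chemical for 24 h. Cell number assessed with XTT fluorescence read-out; loss of signal fitted relative to DMSO.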
In experiment [16] the target is human Thyroid hormone Receptor alpha (TRa), THRA (gene 7067) (UniProt P10827). Briefly: ATG_hTRa_XSP2: Attagene TRANS-FACTORIAL Multi-Species (XSP2) HepG2 Assay for human Thyroid hormone Receptor alpha (TRa) (AID 2283838). A digest of the protocol:
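HepG2 cells were transiently transfected with GAL4-UAS reporter units for chimeric human TRa-Gal4 and dosed for 24 hours, with 3 nM 6-alpha-fluorotestosterone and 1.5 nM norgestrel present. Reporter mRNA was quantified by RT-PCR, FAM labelling and capillary electrophoresis, with gain of signal fitted versus DMSO.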

In experiment [17] the target is frog Thyroid hormone Receptor alpha (TRa), thra-a (gene 397942) (UniProt P15204). Briefly: ATG_frTRa_XSP2: Attagene TRANS-FACTORIAL Multi-Species (XSP2) HepG2 Assay for frog Thyroid hormone Receptor alpha (TRa) (AID 2283839).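 Further: AC50 reflects induction of frog TRa-driven reporter mRNA above DMSO baseline.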 The method, boiled down: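 Read-out: fluorescent reporter-transcript fragments resolved by capillary electrophoresis after RT-PCR and HpaI cut. Human HepG2 liver cells carry a transfected frog TRα-Gal4 chimera driving a UAS reporter; 24 h exposure, DMSO baseline, positive-direction fit.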

Experiment [18] concerns the target human Thyroid hormone Receptor beta (TRb), THRB (gene 7068) (UniProt P10828). Briefly: ATG_hTRb_XSP2: Attagene TRANS-FACTORIAL Multi-Species (XSP2) HepG2 Assay for human Thyroid hormone Receptor beta (TRb) (AID 2283840).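 Further: actives raise reporter mRNA so potency reflects agonist-like gain of signal.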 A digest of the protocol:
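Read-out: reporter mRNA induction (RT-PCR, 6-FAM labeling, capillary electrophoresis), gain-of-signal relative to DMSO baseline. Transiently transfected HepG2 TRANS multiplex (NR-Gal4 chimeras, GAL4-UAS reporters), 24 h chemical exposure; medium contained 3 nM 6-alpha-fluorotestosterone plus 1.5 nM norgestrel.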

The nature of experiment [19]: ATG_M_61_XSP2: Attagene TRANS-FACTORIAL Multi-Species (XSP2) HepG2 Assay for M61 Transcription Factor (Internal Marker) (AID 2283835; active means hit-call score of the fitted dose curve at least 0.9, where 1 is the maximum; inactive means score below 0.9;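 further: active means a rise in signal above the DMSO baseline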). A digest of the protocol: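 First, HepG2 cells are transfected with reporter units under GAL4-UAS control. Next, chemicals are applied for 24 h. Then total RNA is reverse-transcribed, amplified, fluorescently labelled and sized by capillary electrophoresis, with gain of signal scored against DMSO.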

Molecules are shown by their SMILES. Several values for one entry are separate records, joined by “and”; a condition that tells them apart may be missing. Equal values may be shown once. Results filed as inconclusive are left out. Some structures have more than one record in an assay (separate samples or runs), and their calls can disagree. Activity calls are given as the source filed them. How the source made its calls, unless noted: active means hit-call score of the fitted dose curve at least 0.9, where 1 is the maximum; inconclusive means response in the unintended direction; inactive means score below 0.9.

zebrafish Thyroid Hormone Receptor beta (TRb), thrb (gene 30607), sequence (Q9PVE4 whole entry, looked up, the tested form may be a part): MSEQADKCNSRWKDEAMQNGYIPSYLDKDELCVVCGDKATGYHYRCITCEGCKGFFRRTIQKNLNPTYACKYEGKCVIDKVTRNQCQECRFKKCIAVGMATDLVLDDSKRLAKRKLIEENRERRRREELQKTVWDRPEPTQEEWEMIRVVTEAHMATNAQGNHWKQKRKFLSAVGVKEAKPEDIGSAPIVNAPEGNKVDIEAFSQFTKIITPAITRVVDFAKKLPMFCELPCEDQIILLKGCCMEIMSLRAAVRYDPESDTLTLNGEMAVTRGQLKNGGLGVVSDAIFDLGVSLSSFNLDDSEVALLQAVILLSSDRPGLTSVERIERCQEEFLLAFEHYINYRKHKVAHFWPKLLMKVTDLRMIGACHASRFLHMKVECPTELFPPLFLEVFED
zebrafish Thyroid Hormone Receptor alpha (TRa), thraa (gene 30670), sequence (Q98867 whole entry, looked up, the tested form may be a part): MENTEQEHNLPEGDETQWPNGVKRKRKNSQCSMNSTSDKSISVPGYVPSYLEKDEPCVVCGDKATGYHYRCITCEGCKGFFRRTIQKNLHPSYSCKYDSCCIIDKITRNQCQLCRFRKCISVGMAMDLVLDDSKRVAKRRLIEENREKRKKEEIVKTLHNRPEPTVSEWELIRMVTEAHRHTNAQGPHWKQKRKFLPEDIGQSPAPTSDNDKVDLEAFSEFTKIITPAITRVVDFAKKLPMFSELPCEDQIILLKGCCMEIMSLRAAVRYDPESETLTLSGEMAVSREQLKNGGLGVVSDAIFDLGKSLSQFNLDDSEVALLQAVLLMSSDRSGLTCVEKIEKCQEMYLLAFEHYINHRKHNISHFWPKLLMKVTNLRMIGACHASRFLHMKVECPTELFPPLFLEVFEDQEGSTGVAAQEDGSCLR
Peroxisome proliferator-activated receptor gamma (Homo sapiens), sequence (P37231 whole entry, looked up, the tested form may be a part): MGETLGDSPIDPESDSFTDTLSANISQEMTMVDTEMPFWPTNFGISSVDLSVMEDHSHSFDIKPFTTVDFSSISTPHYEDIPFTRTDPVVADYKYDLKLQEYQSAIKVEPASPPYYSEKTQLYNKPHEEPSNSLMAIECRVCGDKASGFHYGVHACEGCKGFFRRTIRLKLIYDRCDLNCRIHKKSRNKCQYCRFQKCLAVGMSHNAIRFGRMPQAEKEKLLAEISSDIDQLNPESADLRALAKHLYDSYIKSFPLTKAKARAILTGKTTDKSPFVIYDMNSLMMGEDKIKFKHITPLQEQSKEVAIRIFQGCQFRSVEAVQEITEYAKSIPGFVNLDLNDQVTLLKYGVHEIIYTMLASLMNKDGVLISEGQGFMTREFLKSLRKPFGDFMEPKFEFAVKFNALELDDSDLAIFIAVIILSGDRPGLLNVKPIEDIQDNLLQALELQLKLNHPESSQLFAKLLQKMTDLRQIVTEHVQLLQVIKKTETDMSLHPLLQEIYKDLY
mouse Peroxisome Proliferator-activated Receptor gamma (PPARg), Pparg (gene 19016), sequence (P37238 whole entry, looked up, the tested form may be a part): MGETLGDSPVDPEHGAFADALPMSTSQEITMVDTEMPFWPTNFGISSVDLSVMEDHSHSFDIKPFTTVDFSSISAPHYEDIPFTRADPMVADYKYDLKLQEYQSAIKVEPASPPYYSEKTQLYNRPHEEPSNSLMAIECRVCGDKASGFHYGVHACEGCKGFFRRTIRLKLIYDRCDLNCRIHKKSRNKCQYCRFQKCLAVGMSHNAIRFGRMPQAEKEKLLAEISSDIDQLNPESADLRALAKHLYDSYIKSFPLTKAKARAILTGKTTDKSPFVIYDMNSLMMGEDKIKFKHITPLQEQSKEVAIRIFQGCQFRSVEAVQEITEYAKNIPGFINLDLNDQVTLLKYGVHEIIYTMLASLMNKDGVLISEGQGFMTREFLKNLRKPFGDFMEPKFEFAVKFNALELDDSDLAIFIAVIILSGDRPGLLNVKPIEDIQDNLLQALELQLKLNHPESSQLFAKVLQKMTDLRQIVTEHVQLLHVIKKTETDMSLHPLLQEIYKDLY
Nuclear receptor subfamily 1 group I member 2 (Mus musculus), sequence (O54915 whole entry, looked up, the tested form may be a part): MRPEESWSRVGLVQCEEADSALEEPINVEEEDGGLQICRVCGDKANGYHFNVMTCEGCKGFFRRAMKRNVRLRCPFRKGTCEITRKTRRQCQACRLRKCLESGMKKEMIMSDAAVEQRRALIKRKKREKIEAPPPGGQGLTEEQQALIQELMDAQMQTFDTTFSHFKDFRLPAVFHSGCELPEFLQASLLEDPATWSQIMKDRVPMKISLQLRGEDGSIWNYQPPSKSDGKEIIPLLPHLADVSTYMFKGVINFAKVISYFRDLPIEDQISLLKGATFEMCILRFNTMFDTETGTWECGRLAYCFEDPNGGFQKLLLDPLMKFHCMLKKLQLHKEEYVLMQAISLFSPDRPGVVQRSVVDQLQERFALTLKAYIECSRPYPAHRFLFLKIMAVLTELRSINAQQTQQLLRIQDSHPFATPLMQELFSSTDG
Estrogen receptor (Homo sapiens), sequence (P03372 whole entry, looked up, the tested form may be a part): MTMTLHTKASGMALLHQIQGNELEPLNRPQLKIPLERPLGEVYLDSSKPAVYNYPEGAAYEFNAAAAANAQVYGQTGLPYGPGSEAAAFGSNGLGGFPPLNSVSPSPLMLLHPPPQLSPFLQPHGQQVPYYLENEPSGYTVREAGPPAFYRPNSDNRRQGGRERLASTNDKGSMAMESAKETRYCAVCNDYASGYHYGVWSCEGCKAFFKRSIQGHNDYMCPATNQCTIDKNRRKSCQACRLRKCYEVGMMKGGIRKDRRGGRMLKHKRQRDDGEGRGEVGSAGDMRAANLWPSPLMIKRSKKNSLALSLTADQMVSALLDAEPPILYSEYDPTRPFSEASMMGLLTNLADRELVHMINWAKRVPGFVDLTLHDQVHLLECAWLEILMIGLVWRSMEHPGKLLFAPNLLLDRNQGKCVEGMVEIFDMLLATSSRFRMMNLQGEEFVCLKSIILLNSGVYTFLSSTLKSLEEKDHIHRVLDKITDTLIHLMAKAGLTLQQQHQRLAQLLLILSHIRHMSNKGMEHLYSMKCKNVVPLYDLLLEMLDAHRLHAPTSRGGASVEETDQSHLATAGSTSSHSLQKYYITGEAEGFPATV
frog Thyroid hormone Receptor alpha (TRa), thra-a (gene 397942), sequence (P15204 whole entry, looked up, the tested form may be a part): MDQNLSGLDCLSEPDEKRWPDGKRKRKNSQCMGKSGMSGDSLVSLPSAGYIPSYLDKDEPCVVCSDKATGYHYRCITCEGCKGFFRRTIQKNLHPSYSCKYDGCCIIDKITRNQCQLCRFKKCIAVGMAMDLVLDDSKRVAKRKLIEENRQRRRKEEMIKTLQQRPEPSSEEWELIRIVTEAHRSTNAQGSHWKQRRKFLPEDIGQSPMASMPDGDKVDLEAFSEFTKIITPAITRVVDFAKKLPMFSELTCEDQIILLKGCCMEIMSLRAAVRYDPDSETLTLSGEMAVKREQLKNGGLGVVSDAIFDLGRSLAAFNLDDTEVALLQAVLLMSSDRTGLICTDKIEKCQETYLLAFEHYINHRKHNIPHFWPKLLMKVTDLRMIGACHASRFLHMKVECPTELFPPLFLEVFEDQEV
human Thyroid hormone Receptor alpha (TRa), THRA (gene 7067), sequence (P10827 whole entry, looked up, the tested form may be a part): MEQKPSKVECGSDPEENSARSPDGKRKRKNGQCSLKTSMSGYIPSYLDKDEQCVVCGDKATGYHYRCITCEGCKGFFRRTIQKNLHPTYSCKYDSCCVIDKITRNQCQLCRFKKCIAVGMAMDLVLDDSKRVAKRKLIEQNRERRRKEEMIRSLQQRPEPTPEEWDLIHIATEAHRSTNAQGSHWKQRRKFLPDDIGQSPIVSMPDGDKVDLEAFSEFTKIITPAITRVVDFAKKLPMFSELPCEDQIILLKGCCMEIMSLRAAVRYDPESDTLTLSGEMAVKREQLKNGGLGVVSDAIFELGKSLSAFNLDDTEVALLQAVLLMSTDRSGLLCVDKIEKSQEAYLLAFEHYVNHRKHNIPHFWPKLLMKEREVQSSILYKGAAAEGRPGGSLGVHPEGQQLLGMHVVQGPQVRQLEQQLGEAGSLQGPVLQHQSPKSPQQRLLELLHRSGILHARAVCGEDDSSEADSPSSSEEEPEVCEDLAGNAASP
human Thyroid hormone Receptor beta (TRb), THRB (gene 7068), sequence (P10828 whole entry, looked up, the tested form may be a part): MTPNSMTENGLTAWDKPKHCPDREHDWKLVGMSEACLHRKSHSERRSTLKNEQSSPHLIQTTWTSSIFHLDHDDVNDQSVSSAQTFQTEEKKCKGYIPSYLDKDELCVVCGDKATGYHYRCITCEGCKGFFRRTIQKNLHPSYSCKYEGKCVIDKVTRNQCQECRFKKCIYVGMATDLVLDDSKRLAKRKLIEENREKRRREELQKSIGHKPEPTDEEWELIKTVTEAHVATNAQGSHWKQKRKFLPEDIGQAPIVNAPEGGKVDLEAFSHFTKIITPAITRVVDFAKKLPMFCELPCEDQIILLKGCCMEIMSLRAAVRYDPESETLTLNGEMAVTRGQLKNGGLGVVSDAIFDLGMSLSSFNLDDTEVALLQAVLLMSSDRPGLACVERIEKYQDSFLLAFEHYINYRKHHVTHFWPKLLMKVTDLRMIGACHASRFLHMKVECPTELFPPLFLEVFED

Turning to `N#CSCSC#N`, the AC50 in [1] was 18.3 µM (active).

As for `CCCCOC(=O)[C@@H](C)Oc1ccc(Oc2ccc(C#N)cc2F)cc1`, the result in [1] was inactive.

As for `CCOP(=S)(OCC)Oc1ccc([N+](=O)[O-])cc1`, the result in [1] was inactive.

Turning to `Nc1c(Cl)cc([N+](=O)[O-])cc1Cl`, the call in [2], in experiment [3], in experiment [5], in experiment [7], in experiment [11] and in experiment [12] was inactive. The result in experiment [14], in experiment [15] and in [1] was inactive. Besides, the AC50 in [4] is 25.3 µM (active) and 49.6 µM (active); in [6] it was 10.9 µM (active) and 17.4 µM (active); in experiment [8], 25.7 µM (active) and 34.9 µM (active); in experiment [9], 11.9 µM (active) and 41.8 µM (active); in [10], 10.8 µM (active) and 9.9 µM (active); in experiment [13], 23.6 µM (active) and 29.8 µM (active). The AC50 in experiment [14] is 48.3 µM (active); in experiment [16], 43.6 µM (active) and 22.8 µM (active); in experiment [17], 27.1 µM (active); in experiment [18] it was 27.6 µM (active) and 82.2 µM (active).

In the case of `COP(=O)(OC)OC(Br)C(Cl)(Cl)Br` (stereo not drawn), the result in experiment [1] was inactive.

On to `CCCOCC(=Nc1ccc(Cl)cc1C(F)(F)F)n1ccnc1`, for which the compound was called inactive in experiment [2], in experiment [5], in experiment [7], in experiment [11], in experiment [12] and in experiment [19]. In experiment [14], the compound was called inactive. In addition, the concentration at half-maximal activity (AC50) in experiment [4] was 39.8 µM (active); in [8], 909 nM (active); in experiment [9] it was 1.28 µM (active); in experiment [10], 9.9 µM (active); in [1], 29 µM (active).

On to `CC(C)=CC1C(C(=O)OCN2C(=O)C3=C(CCCC3)C2=O)C1(C)C` (stereo not drawn), for which the AC50 in experiment [1] is 32.9 µM (active).

In the case of `CCCCSP(=O)(SCCCC)SCCCC`, the result in experiment [1] was inactive.

Turning to `C[Si](Cn1cncn1)(c1ccc(F)cc1)c1ccc(F)cc1`, the outcome in [1] was inactive.

These data come from PubChem BioAssay (EPA / NIEHS).
